# Screens from PubChem BioAssay.
# Most compounds without a hit are left out; they make up all but 9.2% or so of the library.
# Rab9 prom act = activates the Rab9 promoter | Huh7 Rab9 promoter-luciferase reporter, luminescence, 24 h | Potency, µM (titrated, usually from 9.22 µM), for the others: at the top dose activation, negative = inhibition, actives largely listed as activators | 320,000 tested, 2.8% active | AID 485297; note: % of control where 0% means no effect; nearly all actives have a fitted effect of over 60% in size
#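 Cell-based reporter: Huh7 stable for Rab9 promoter-driven luciferase, plated in reduced-serum medium with 10% FBS at 1500 cells/well, compound-treated 24 h at 37 °C, luminescence read after 10 min reagent.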
# ELG1 genotoxic = inducers of genotoxicity in HEK293T ELG1-luciferase cells; HEK293T ELG1-luciferase reporter, luminescence, 16 h; Potency, µM (doses to about 46 µM), for the others: at the top dose activity change, positive = activation, hits mostly activators; 330,000 tested, 1.3% active; AID 504466; note: % of control where 0% means no effect; nearly all actives have a fitted effect of over 60% in size
#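 ELG1-luciferase HEK293T cells, 2,000/well; compound pinned in; 16 hr, 37 °C, 5% CO2; ONE-Glo, 30 min RT; luminescence on CCD imager.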
# ELG1 repair inh = ELG1-dependent DNA repair inhibition; HEK293T ELG1-luciferase reporter, luminescence, 16 h; DNA damage induced by 5-fluorouridine; Potency, µM (series often up to 46.1 µM), for inactives: top-dose activity change, negative = inhibition, usual class: inhibitors; 330,000 tested, 2.3% active; note: % is set by controls: 0 for no effect and ±100 for the full control effect; nearly all actives have a fitted effect of over 55% in size
#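 Cells (2,000 per well) received 5-fluorouridine plus test compound or DMSO and were incubated 16 hr at 37 °C, 5% CO2. Luciferase activity was read by luminescence 30 min after ONE-Glo addition; signal suppression marked inhibition of damage-induced ELG1 function.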
# FLuc counter = inhibits or activates purified firefly luciferase, miR-21 counter-screen; Potency, µM (series often up to 57.5 µM), inactives show at the top dose activity change, negative = inhibition, most hits filed as inhibitors; purified FLuc, Km substrates, luminescence inhibition; 360,000 tested, 6.9% active;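 note: plate controls were vehicle for no effect and reference inhibitor for full effect; nearly all actives have a fitted effect of over 55% in size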
# Target sequence (P08659 whole entry, looked up): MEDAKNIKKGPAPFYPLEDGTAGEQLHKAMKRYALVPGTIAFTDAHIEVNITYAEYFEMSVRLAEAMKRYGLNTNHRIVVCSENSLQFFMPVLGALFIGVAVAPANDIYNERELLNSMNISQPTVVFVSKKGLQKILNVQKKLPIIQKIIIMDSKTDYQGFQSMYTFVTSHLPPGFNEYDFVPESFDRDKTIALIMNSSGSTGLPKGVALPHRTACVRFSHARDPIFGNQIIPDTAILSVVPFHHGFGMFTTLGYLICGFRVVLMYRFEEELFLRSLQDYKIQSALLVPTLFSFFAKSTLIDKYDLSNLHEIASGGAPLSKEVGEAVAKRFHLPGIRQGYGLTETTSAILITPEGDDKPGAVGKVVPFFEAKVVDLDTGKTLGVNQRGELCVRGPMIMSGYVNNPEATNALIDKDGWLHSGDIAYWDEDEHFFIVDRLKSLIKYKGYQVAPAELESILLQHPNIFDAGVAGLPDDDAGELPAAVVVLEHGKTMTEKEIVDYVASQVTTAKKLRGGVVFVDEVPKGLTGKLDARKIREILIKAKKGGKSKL
#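 Purified P. pyralis luciferase, 10 nM final, with Km-level 10 uM D-luciferin and 10 uM ATP in 50 mM Tris acetate pH 7.5, 10 mM Mg acetate, 0.01% Tween-20, 0.05% BSA; 6-point qHTS titration about 60 µM downward; luminescence read.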
# NPC1 prom act = NPC1 promoter activation; 320,000 tested, 2.4% active; AID 485313; Huh7 NPC1 promoter luciferase reporter, 24 h; Potency, µM (highest dose often 9.22 µM), for the others: at the highest dose activation, most hits filed as activators; note: % of control where 0% means no effect; nearly all actives have a fitted effect of over 60% in size
#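 Quantitative HTS used a cell-based reporter: Huh7 cells stably bearing the NPC1 promoter upstream of luciferase were treated with compounds for 24 h, and promoter activation was read as luminescence.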
# SMN2 splice enh = SMN2 splice variant enhancement; 210,000 tested, 2.8% active; HEK293 SMN2-luciferase splicing reporter, luminescence, 30-36 h; Potency, µM (doses to about 46.1 µM), without a hit: at the top dose activity change, positive = activation, usual class: activators; AID 1458; note: % of control where 0% means no effect; nearly all actives have a fitted effect of over 55% in size
#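 qHTS luciferase splicing reporter: luminescence rises when SMN2 exon 7 is included in transfected HEK293 cells. Compound exposure lasted 30-36 h at 37C, with 4.5 mM final sodium butyrate as control, followed by a ONE-Glo read.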
# * = called active by the depositor; ? = inconclusive; . = no result shown; [ ] = another dose, or the depositor's remark. Calls come from the whole dose curve; as a rule, active = well fitted curve in the direction sought with a large enough effect; inconclusive = small, poorly fitted or top-dose-only effect, or another doubt; inactive = no such curve, though single readings can be large; an effect the other way counts as inactive or inconclusive. Potency is the fitted concentration of half-maximal effect.
SMILES,Rab9 prom act,ELG1 genotoxic,ELG1 repair inh,FLuc counter,NPC1 prom act,SMN2 splice enh
COc1ccc2[nH]cc(CCN=C(NC(=O)c3ccccc3OC)Nc3nc(C)cc(C)n3)c2c1,.,.,.,-9.4%,.,?
COc1ccc(-c2n[nH]c(=S)n2-c2ccc3c(c2)OCCO3)cc1OC,7.5%,?,?,12µM*,0.8%,.
CN[C@H](Cc1ccccc1)c1cccc(OC)c1O,.,.,.,.,.,-20.2%[9.22 µM]
CCCNC(=O)c1c(N)n(CC2CCCO2)c2nc3ccccc3nc12 (stereo unspecified),11.8%,-6.2%,?,-2.8%,0.7%,-14.3%
Cc1ccc(NC(=O)CN2C(=O)CN=C(c3ccccc3)c3cc(Cl)ccc32)cc1,-1.9%,-27.4%,7.31µM*,9.8%,0.5%,-51.1%
C[C@H]1C2C=C[C@H]1[C@@H](C(=O)O)[C@@H]2c1c2ccc(=O)c(O)c-2oc2c(O)c(O)ccc12,.,.,.,.,.,-3.0%[9.22 µM]
O=c1c2ccccc2nc(-c2ccc(-c3ccccc3)cc2)n1-c1ccncc1,-2.7%,-3.6%,?,16.9µM*,-1.2%,-20.5%
C=CC(C)=O,.,.,.,.,.,-9.9%
CCc1ccc(CNC(=O)c2ccc3c(c2)N=C(C)c2cc(C)ccc2S3)cc1,.,.,.,-2.6%,.,1.5%
O=C(N=Nc1c(O)n(C2OC(=O)c3ccccc32)c2ccccc12)c1ccco1 (stereo unspecified),19.0%,5.1%,?,-0.9%,-1.9%,.
CN(C)CCC(C#N)(c1ccccc1)c1ccccc1,.,.,.,.,.,-8.3%[9.22 µM]
Nc1nc(SCc2ccc(Cl)cc2Cl)n[nH]1,20.6%,20.6µM*,?,?,19.8%,?
COc1ccc(N2C(=O)/C(=C/c3ccc(N(C)C)o3)C(=O)NC2=S)cc1,3.9%,?,?,-8.6%,-3.0%,.
Cc1cccc(Cn2cccc(C(=O)Nc3nc4ccccc4s3)c2=O)c1,.,.,.,6.01µM*,.,.
Cc1ccc(-c2nc3ccccc3c(=O)n2-c2ccncc2)cc1,10.2%,-0.2%,-3.4%,-1.4%,-0.6%,-7.9%
CC(=O)OC[C@]12C[C@H](OC(=O)CC(C)C)C(C)=C[C@H]1O[C@H]1[C@H](O)[C@@H](OC(C)=O)[C@@]2(C)[C@]12CO2,.,.,.,.,.,-80.4%
CC1(C)CN=C(Nc2nc3ccccc3s2)S1,0.631µM*,5.8µM*,?,3.38µM*,1.78µM*,12.6µM*
O=C(NC1CC1)c1cn(Cc2ccccc2)nc1-c1ccccc1,0.0%,-0.7%,7.8%,3.7%,1.0%,.
CC(C)c1ccc(N=Nc2c(O)[nH]c(=O)[nH]c2=O)cc1,?,?,?,2.39µM*,?,.
COc1ccc2nc(NC(=O)CCc3nc(C4=CCN(C)CC4)no3)sc2c1,-2.5%,-3.2%,3.1%,21.3µM*,-1.7%,-6.4%
CCCCn1c(N)c(C(=O)OCC2CCCO2)c2nc3ccccc3nc21 (stereo unspecified),10.5%,-1.3%,9.2µM*,?,0.8%,?
CCN(CC)c1ccccc1,-0.1%,1.6%,18.1%,-1.3%,10.4%,-9.7%
CO[C@@H]([CH2][Hg])CN1C(=O)c2ccccc2S1(=O)=O.Cn1c(=O)c2nc[nH]c2n(C)c1=O,.,.,.,.,.,-9.0%[9.22 µM]
CC(=O)Nc1ccc(Cc2nc3ccccc3[nH]2)cc1,-1.0%,3.5%,10.3%,2.2%,1.2%,?
CC1CC(OP(O)(=S)c2ccc(N(C)C)cc2NC(=O)c2cccs2)CC(C)(C)C1 (stereo unspecified),-24.9%,-7.3%,-14.5%,10.7µM*,-2.8%,42.8%
SMILES,Rab9 prom act,ELG1 genotoxic,ELG1 repair inh,FLuc counter,NPC1 prom act,SMN2 splice enh
O=C1CN=C(c2ccc[nH]2)c2cc(Cl)ccc2N1,-9.7%,-18.6%,8.2µM*,-1.1%,-7.4%,.
CC(C)c1ccc(C(O)(C(=O)O)c2ccc(C(C)C)cc2)cc1,.,.,.,.,.,-10.3%[9.22 µM]
CCCCn1c(N)c(C(=O)NCc2cccs2)c2nc3ccccc3nc21,-9.7%,-3.1%,23.1µM*,3.4%,-1.8%,-9.8%
CC(O)CCl (stereo unspecified),.,.,.,.,.,3.4%
CCOc1ccc2nc(NC(=O)c3cccn(Cc4ccccc4C)c3=O)sc2c1,.,.,.,15.1µM*,.,.
COc1ccc(C(C)(C)C)cc1NC(=O)CCCn1c(=O)oc2ccccc21,-6.1%,-5.4%,?,4.9%,2.1%,-11.4%
CC(=O)OC(C)(C)/C=C/C(=O)C(C)(O)C1[C@H](O)C[C@@]2(C)C3CC=C4C(CC[C@@H](O)C4(C)C)[C@]3(CO)C(=O)C[C@]12C (stereo partly specified),-44.2%,-8.1%,?,1.3%,-43.2%,.
COc1cccc(N2C(=O)NC(=O)/C(=C/c3ccc4c(c3)Cc3ccccc3-4)C2=O)c1,-2.8%,1.5%,?,21.3µM*,0.7%,-15.9%
Nc1c(C(=O)NCCCc2ccccc2)c2nc3ccccc3nc2n1Cc1cccs1,-1.4%,-12.6%,14.6µM*,0.0%,-0.6%,22.0%
C[C@@]12CC[C@H]3[C@@H](CC[C@H]4C[C@@H](O)CC[C@]43C)[C@H]1CC[C@@H]2C(=O)C[C@H](O)C(F)(F)F,.,.,.,.,.,-9.0%[9.22 µM]
COc1ccc(C(=O)Nc2cc(Cl)ccc2C(=O)O)cc1,15.6%,5.9%,?,15.1µM*,12.7%,.
O=C(O)C[SH+]CC(=O)O.O=C(O)C[SH+]CC(=O)O.[Cu],.,.,.,.,.,2.4%[9.22 µM]
COc1ccc(/C=N/NC(=O)c2cccc([N+](=O)[O-])c2)cc1OC,0.9%,-0.3%,1.2%,?,-5.9%,3.0%
O=C(OCc1ccc(Cl)c(Cl)c1)c1ccccn1,-1.8%,1.4%,-4.7%,15.1µM*,-2.3%,-6.0%
Cc1ccc(Cn2cc(C=O)c(-c3ccc(C)cc3)n2)cc1,?,?,?,16.9µM*,24.7%,?
O=C1NC(=S)N(c2ccccc2)C(=O)/C1=C/c1ccco1,-4.5%,1.8%,6.2%,19µM*,-4.2%,.
C=C(CO)CC1CC(O)[C@]2(C)OC3CC4OC5C[C@]6(C)O[C@]7(C)CCC8OC9C[C@]%10(C)OC%11C(C)=CC(=O)OC%11CC%10OC9C[C@@H](C)C8OC7CC6O[C@]5(C)C/C=C\C4OC3CC2O1 (stereo partly specified),-11.2%,-11.4%,-19.8%,1.3%,-2.6%,.
CCN(CC)C(=O)Oc1ccc2cc(Br)ccc2c1,22.2%,?,?,21.3µM*,7.9%,2.2%
Cc1nn(C(C)(C)C)c(C)c1/C=N/OC(=O)Nc1ccc(Cl)cc1,-39.2%,-3.2%,?,0.0953µM*,-38.4%,.
CC[C@@H](CO)Nc1nc(NCc2ccccc2)c2ncn(C(C)C)c2n1,-39.3%[46.1 µM],.,.,.,-27.8%[46.1 µM],.
Cc1ccc(C(=O)COC(=O)c2cccc(NC(=O)c3ccc(Br)cc3)c2)cc1,.,.,.,1.2µM*,.,?
Cc1ccc(OP(=O)(Oc2ccc(C)cc2)N2C=Cc3ccccc3[C@H]2C#N)cc1,.,.,.,.,.,-10.8%[9.22 µM]
NCCc1ccc(S(=O)(=O)O)cc1[N+](=O)[O-],.,.,.,.,.,-3.7%[9.22 µM]
